Hits are enriched below; roughly 2.3% of the tested compounds scored in any of these assays.
CHO-K1 Ca ag: M1 agonist counterscreen hit in parental CHO-K1 cells | Fluo-8 calcium fluorescence; scaled to maximal ATP response, vehicle zero | activation, % at 3 µM | 360,000 tested, 0.48% active | AID 602248; in the data active means activation above about 15%;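 further: untransfected CHO-K1 host cells lacking M1 receptor as counterscreen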
CHRM1 antagonist: blocks human M1 muscarinic receptor. CHO-K1 hM1, Fluo-8 calcium fluorescence, ACh EC80 antagonist. inhibition, % at 3 µM. 360,000 tested, 1.3% active. AID 588852;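 active means percent inhibition above its own plate's cutoff, namely the mean of that plate's compound wells plus 3 SD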;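 further: peak over basal fluorescence ratio during 140 s after agonist addition; 0% = ACh EC80 plus DMSO and 100% = DMSO alone without agonist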
Target sequence (P11229 whole entry, looked up): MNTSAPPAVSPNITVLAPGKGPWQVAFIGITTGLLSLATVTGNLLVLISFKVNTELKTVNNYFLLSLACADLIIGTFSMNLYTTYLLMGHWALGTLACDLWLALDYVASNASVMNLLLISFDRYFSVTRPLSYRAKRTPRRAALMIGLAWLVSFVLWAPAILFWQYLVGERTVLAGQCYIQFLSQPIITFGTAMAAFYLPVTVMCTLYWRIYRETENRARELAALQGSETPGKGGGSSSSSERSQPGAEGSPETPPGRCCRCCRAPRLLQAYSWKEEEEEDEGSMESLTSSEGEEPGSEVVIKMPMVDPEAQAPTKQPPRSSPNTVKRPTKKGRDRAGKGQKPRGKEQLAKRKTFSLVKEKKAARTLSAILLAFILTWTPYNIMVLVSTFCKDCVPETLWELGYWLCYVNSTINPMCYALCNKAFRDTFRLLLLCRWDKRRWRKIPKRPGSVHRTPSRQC
M1 PAM: potentiates human M1 receptor response to acetylcholine. CHO-K1 hM1, Fluo-8 calcium fluorescence, ACh EC20; 0% = ACh EC20, 100% = maximal ACh. activation, % at 3 µM. 360,000 tested, 0.088% active; in the data active means activation above about 19%, passing the limit was not always enough
CHRM1 agonist: agonists of human M1 muscarinic receptor | activation, % at 3 µM | AID 588814 | P11229 | CHO-K1 hM1, Fluo-8 calcium fluorescence, agonist mode; 0% DMSO, 100% acetylcholine EC100 | 360,000 tested, 0.33% active;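 active means activation above the run's mean compound activation plus 3 SD, cut at about 16% in these data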;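 further: peak over basal fluorescence ratio within a 140 s kinetic read after compound addition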
CHO-K1 Ca PAM: nonselective activator or artifact in parental CHO-K1 calcium assay. ATP EC20, Fluo-8 calcium fluorescence; 0% at ATP EC20, 100% at ATP max. AID 602247. activation, % at 3 µM. 360,000 tested, 0.02% active;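 active means activation above the run cutoff, the mean activation of all test compounds plus 3 SD, cut at about 40% in these data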;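 further: peak over basal fluorescence ratio in a 140 s read after ATP addition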
CHO-K1 Ca antag: M1 antagonist counterscreen hit in parental CHO-K1 cells | ATP-induced calcium, Fluo-8 fluorescence | 360,000 tested, 0.6% active | inhibition, % at 3 µM | AID 602250;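 active means inhibition above a per-plate cutoff, the plate's mean sample inhibition plus 3 SD, cut at about 24% in these data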;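 further: 0% = DMSO plus EC80 ATP and 100% = DMSO alone without ATP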
* = called active by the depositor.

SMILES	CHO-K1 Ca ag	CHRM1 antagonist	M1 PAM	CHRM1 agonist	CHO-K1 Ca PAM	CHO-K1 Ca antag
O=C(COC(=O)c1nn(CCO)c(=O)c2ccccc12)Nc1ccc(Cl)c(Cl)c1	6	4	1	1	12	-10
CC(C)c1ccccc1NC(=O)COc1ccc(C(=O)NCCc2ccccc2)cc1	3	-2	3	-7	14	4
COc1ccc(NC(=S)NCc2ccco2)cc1	0	-6	5	-4	18	-17
NC(=O)c1ccsc1NC(=O)COC(=O)Cc1ccccc1Cl	19*	29	-19	5	-3	11
COc1ccc(-c2csc(N(CCCN(C)C)C(=O)c3ccccc3C)n2)cc1	3	14	-16	-9	16	-12
Cc1sc2ncnc(NCC(O)c3ccc([N+](=O)[O-])cc3)c2c1C (stereo not given)	18*	34*	-20	0	0	27*
O=C(O)CCC(=O)N1CCc2cc(S(=O)(=O)NCCc3ccc(Cl)cc3)ccc21	2	-21	14	0	12	-15
CC(C)(C)c1cc(C(=O)NNC(=O)Nc2cccc(Cl)c2)n(Cc2ccccc2)n1	0	16	-8	-6	-23	29*
Cc1ccsc1C(=O)NNC(=O)COc1ccccc1Cl	0	-4	6	-3	-31	31*
O=C(Nc1cccc([N+](=O)[O-])c1)NC1CCCCCCC1	16*	26	-15	2	15	2
Cc1c(NC(=O)c2ccc(S(=O)(=O)Nc3ccccc3F)cc2)c(=O)n(-c2ccccc2)n1C	0	35*	-22	-6	-11	-3
COC(=O)c1[nH]c2ccc(Cl)cc2c1NC(=O)CCN1CCN(C2CCCCC2)CC1	0	62*	-20	-6	7	-3
Cc1ccccc1N1C(=O)c2cccc3c(N(C)CCO)ccc(c23)C1=O	17*	1	-8	8	3	7
Cc1noc(C)c1CSc1nc2ccccc2[nH]1	0	24*	-20	-8	-2	9
COc1cccc(CN2CC(C(=O)N(C)C3CCOCC3)CCC2=O)c1 (stereo not given)	0	-9	3	-4	-6	30*
CCCCN(C(=O)C1CCCC1)c1c(N)n(CC(C)C)c(=O)[nH]c1=O	0	-27	30*	1	7	-15
CCC1(CC)NC(=O)N(CC(=O)N2CCc3ccccc32)C1=O	0	-23	10	-5	13	-11
CNC(=O)OCc1snc(-c2ccccc2)c1COC(=O)NC	1	-11	8	-3	15	0
COc1ccc(-c2csc(N(CCCN3CCOCC3)C(=O)c3ccco3)n2)cc1	3	42*	-9	-3	-4	6
C[C@H](CO)N1C[C@H](C)[C@@H](CN(C)Cc2ccc3c(c2)OCCN3C)OCc2cnnn2CCCC1=O	1	3	-1	-4	3	-2
COC(=O)c1ccc(OC(=O)c2ccc(OC)c(OC)c2)c(OC)c1	1	-2	2	-3	9	-3
C[N+](C)(C)CCCCCC[N+](C)(C)C	2	-33	6	1	18	2
CCOc1ccc(NC(=O)CN2C(=O)NC(C)(c3ccc(OC(F)F)cc3)C2=O)cc1 (stereo not given)	19*	19	3	32*	-3	9
Cc1cc(OC(C)C(=O)NC2CCN(Cc3ccccc3)CC2)c2c(C)cc(=O)oc2c1 (stereo not given)	0	9	-5	16	3	-19
CC(OC(=O)C1=COCCO1)C(=O)NC1(C#N)CCCCC1 (stereo not given)	1	-8	6	-2	13	-13
Cc1ccc(C(=O)NCc2ccc3c(c2)OCO3)cc1Cl	0	16	-3	-3	-19	24*
FC(F)(F)c1cnc(N2CCN(C(=S)NCc3ccccc3)CC2)c(Cl)c1	3	4	-9	-3	8	-10
COc1ccc2c(c1)c(C(C)=O)c(C)n2C	19*	-5	7	4	14	3
CC(C)CC(=O)N1CCN(C(=O)c2ccc(F)cc2)CC1	0	-12	4	-2	9	-8
